Screens as filed in PubChem BioAssay.
KCNQ2 inh = rat KCNQ2 potassium channel inhibitors, primary screen, cell-based, CHO-K1, FluxOR thallium flux, B-score | Potassium voltage-gated channel subfamily KQT member 2 (Rattus norvegicus), O88943 | 20 min; hits give low values | hit rate 1.1% among 310,000 | B-score at 10 µM;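 active means fluorescence ratio B-score at most minus 3 library SDs, with starting brightness B-score within 2 library SDs, cut at about -5.5 in these data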
Target sequence (O88943 whole entry, looked up): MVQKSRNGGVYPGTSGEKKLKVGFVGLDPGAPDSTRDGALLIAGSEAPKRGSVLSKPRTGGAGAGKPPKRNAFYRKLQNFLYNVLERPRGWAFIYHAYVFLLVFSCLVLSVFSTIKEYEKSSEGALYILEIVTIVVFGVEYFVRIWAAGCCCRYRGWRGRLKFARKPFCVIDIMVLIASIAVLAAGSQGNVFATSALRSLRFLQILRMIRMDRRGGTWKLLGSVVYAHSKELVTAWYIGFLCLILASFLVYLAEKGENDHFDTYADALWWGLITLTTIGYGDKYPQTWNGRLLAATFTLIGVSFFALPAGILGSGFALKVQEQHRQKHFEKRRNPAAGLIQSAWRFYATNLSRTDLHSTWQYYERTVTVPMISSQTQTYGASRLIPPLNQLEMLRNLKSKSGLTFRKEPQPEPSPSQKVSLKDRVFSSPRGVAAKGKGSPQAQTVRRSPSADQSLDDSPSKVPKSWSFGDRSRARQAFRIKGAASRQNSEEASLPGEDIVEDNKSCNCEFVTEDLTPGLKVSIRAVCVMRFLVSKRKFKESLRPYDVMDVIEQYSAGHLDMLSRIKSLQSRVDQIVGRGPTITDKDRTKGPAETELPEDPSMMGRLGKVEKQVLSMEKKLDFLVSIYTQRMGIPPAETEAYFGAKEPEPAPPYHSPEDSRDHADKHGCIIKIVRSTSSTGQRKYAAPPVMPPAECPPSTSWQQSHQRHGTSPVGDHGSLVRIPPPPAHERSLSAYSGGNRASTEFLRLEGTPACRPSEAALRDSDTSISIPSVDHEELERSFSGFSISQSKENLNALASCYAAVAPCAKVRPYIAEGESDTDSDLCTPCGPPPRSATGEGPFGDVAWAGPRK
KCNQ2 pot = potentiators of rat KCNQ2 potassium channel; Potassium voltage-gated channel subfamily KQT member 2 (Rattus norvegicus), O88943; CHO-K1 KCNQ2, FluxOR thallium flux fluorescence; hits give high values; B-score at 10 µM; hit rate 0.54% among 310,000;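 active means fluorescence ratio B-score at least 3 SD of library B-scores, with initial fluorescence B-score within 3 of them, cut at about 5.3 in these data; same plate scores as AID 2156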;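 further: B-score of peak minus minimum over baseline fluorescence ratio after K+ and Tl+ stimulus; positive B-score means potentiation of KCNQ2 with more thallium influx and brighter signal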
* hit, by the source's call; i = inactive; · = no result shown. Compounds with a hit are over-represented: about 1.6% of the library has one in this group of screens.

SMILES	KCNQ2 inh	KCNQ2 pot
CCCOc1ccc(C(=O)CCCC(=O)c2ccc(OCCC)cc2)cc1	i	0.56
O=C(O)Cc1coc2ccc3ccccc3c12	i	0.01
COc1cccc(-c2nc(N3CCCCC3C)c3ccccc3n2)c1O (stereo not drawn)	-6.81*	-6.81
Oc1c(Br)cc(Cl)cc1C=Nc1ccccc1Br	i	8.36*
Cc1onc(-c2c(F)cccc2Cl)c1C(O)c1ccc(F)cc1 (stereo not drawn)	i	·
CC(C)(C)n1nc2c(c1NC(=O)Cc1ccccc1)CS(=O)(=O)C2	i	1.57
CCC(CO)n1c(SCc2cc(=O)oc3cc(C)ccc23)nc2ccccc2c1=O (stereo not drawn)	-7.65*	-7.65
NC(=O)CCN1CCN(C(=O)c2ccc3nc(Cc4cccc(Cl)c4)oc3c2)CC1	i	0.72
CCCc1cc(=O)[nH]c(Nc2ccc(Cl)cc2)n1	i	·
CC(C)OC(=O)c1c(NC(=O)c2ccco2)sc2c1CCCCC2	-6.32*	-6.32
CCCCS(=O)(=O)/C=C\C1C2C=CC(C2)C1S(=O)(=O)CCCC (stereo not drawn)	i	·
O=C(C(Cc1ccccc1)n1cccc1)N1CCN(Cc2ccccc2)CC1 (stereo not drawn)	i	·
COc1cc(C(=O)NCc2ccc(S(N)(=O)=O)cc2)ccc1OCC(=O)Nc1cccc(C(F)(F)F)c1	i	0.37
CC1CCCN(c2ccc(C(=O)OCC(=O)N3c4ccccc4Sc4ccccc43)cc2[N+](=O)[O-])C1 (stereo not drawn)	i	·
N#Cc1ccccc1Sc1ccccc1C(=O)OCC(=O)NC12CC3CC(CC(C3)C1)C2	i	6.31*
Cc1ccc(S(=O)(=O)NCc2ccccc2)cc1C(=O)N1CCCCC1	i	1.65
CCCCCCCCCCn1c2c(c(=N)c3c1CCC3)CCC2	i	32*
CCN1C(=O)C(=O)N(CC(=O)Nc2ccccc2Oc2ccccc2)C1=O	i	·
CC(C)Cn1c2c(c(O)c(C(=O)Nn3c(Cc4ccccc4)nc4ccccc4c3=O)c1=O)CCCC2	-6.26*	-6.26
COC(=O)c1ccsc1NC(=O)CN1C(=O)CCC1=O	i	·
CN(C)S(=O)(=O)c1ccc(NC(=O)C2CC(=O)N(Cc3ccccc3Cl)C2)cc1 (stereo not drawn)	i	0.51
Cc1cc(C)c2nc(N3CCC(C(=O)NCCCN4CCCCC4)CC3)sc2c1	-6.49*	-6.49
O=C(Nc1cccnc1)C(Cc1ccccc1)n1cccc1 (stereo not drawn)	i	0.5
COc1ccc(/C=C/C(=O)NC(=S)NCC2CCCO2)cc1 (stereo not drawn)	i	0.3
Cc1ccccc1OCc1nc2ccccc2[nH]1	-6.58*	-6.58
SMILES	KCNQ2 inh	KCNQ2 pot
O=C(CC12CC3CC(CC(C3)C1)C2)N/N=C/c1ccc([N+](=O)[O-])o1	i	16.1*
O=C(CSc1ccsc1[N+](=O)[O-])Nc1cc(F)ccc1F	i	·
CCc1ccc(NC(=O)C(=O)NNC(=O)COc2cccc(OC)c2)cc1	i	6.02*
Cc1ccc2nc(-c3cccc(Br)c3)cc(C(=O)NC3=NCCS3)c2c1	-7.28*	-7.28
O=C(Oc1cccc(C(=S)N2CCOCC2)c1)c1cc([N+](=O)[O-])cc([N+](=O)[O-])c1	i	0.88
CC1CCCN(c2ccc3nncn3n2)C1 (stereo not drawn)	i	·
COc1ccc(S(=O)(=O)N2c3cc(C)ccc3OCC2C(C)(C)C)cc1 (stereo not drawn)	-5.55*	-5.55
O=C(NC(=S)Nc1cccnc1)c1cc2ccccc2o1	i	8.09*
O=C1C2C3C=CC(C2C(=O)N1C1CCCCC1)C1C2C(=O)N(C4CCCCC4)C(=O)C2C31 (stereo not drawn)	i	0.46
O=C1CCCC(O)=C1C(C#Cc1ccccc1)C1=C(O)CCCC1=O	-6.46*	-6.46
CC(OC(=O)CCc1c[nH]c2ccccc12)C(=O)c1ccccc1 (stereo not drawn)	i	·
CC(CC(=O)NCc1ccc(F)cc1)c1ccccc1 (stereo not drawn)	i	2.87
COC(=O)c1ccc(CNC(=O)c2c3c(nc4ccccc24)CCN(Cc2ccccc2)C3)cc1	-6.18*	-6.18
O=C(Nc1nnc(-c2ccc3c(c2)CCCC3)o1)c1c(F)cccc1F	i	·
COc1ccc(-c2cc(C(=O)N(C)CCc3ccc(OC)c(OC)c3)c3ccccc3n2)cc1	-5.61*	-5.61
O=C(CCS(=O)(=O)c1ccccc1)N(CCCN1CCOCC1)c1nc2ccc(F)cc2s1	i	·
O=C(NCc1ccco1)c1ccc(Cn2c(=O)c3ccccc3n(Cc3ccc(Cl)cc3)c2=O)cc1	-6.53*	-6.53
Nc1c(Cl)ncnc1NCC(O)CO (stereo not drawn)	i	·
Cc1ccc(OCC(=O)N(c2ccccn2)C2CCCCC2)c(C)c1	-6.39*	-6.39
COC(=O)COc1c(Cl)cc(Cl)c2ccc(C)nc12	i	·
COc1cc(C(=O)OCC(C)=O)cc(NC(=O)c2ccco2)c1OC	i	·
COc1ccccc1CC(=O)N(Cc1ccccc1)c1cccc(C)c1	i	·
O=C(CSc1cccc(C(F)(F)F)c1)NCc1ccccc1	i	16*
COc1ccc(CCNC(=O)/C=C/c2ccco2)cc1	i	·
Cn1cccc1/C=N/NC(=O)CSc1nc2ccccc2[nH]1	i	1.76
SMILES	KCNQ2 inh	KCNQ2 pot
C=CCSc1nc2sc(C)c(C)c2c(=O)n1N	i	0.39
Cc1ccc(C(c2ccc(C)o2)c2cccc([N+](=O)[O-])c2O)o1	i	·
CCCCCN(C(=O)CCC(=O)OCCOc1cccc(Cl)c1)c1c(N)n(CCCC)c(=O)[nH]c1=O	i	0.07
C=CCn1c(O)c(N=NC(=O)c2ccc3c(c2)OCO3)c2ccccc21	i	1.39
CCCCOC(=O)c1ccc(NC(=S)NC(=O)c2c(Cl)cnn2CC)cc1	i	5.25
O=[N+]([O-])c1c(Nc2ccccn2)cc(Cl)c2nonc12	-11.2*	-11.2
Cc1cc(SCC(=O)Nc2c(C)n(C)n(-c3ccccc3)c2=O)nc2ccccc12	i	0.23
COc1ccc(CC(=O)Nc2cccc(-c3nnc(-c4ccc(C)cc4)o3)c2)cc1OC	i	·
Cc1ccc(OCCC(=O)OCC(=O)NCCc2ccc(Cl)cc2)cc1	i	0.79
C=CCn1c(NS(=O)(=O)c2ccccc2)c(S(=O)(=O)c2ccc(C)cc2)c2nc3ccccc3nc21	i	·
Fc1ccc(COc2ccc(Br)cc2CNCc2ccncc2)cc1	i	·
CC(C)Cn1cc(C(=O)N2CCN(c3ccccn3)CC2)c2c3ccccc3n(C)c2c1=O	-5.74*	-5.74
COC(=O)CSc1nnc(-c2ccc(NS(=O)(=O)c3ccccc3)cc2)o1	-6.18*	-6.18
CN(C)CCOC(=O)c1ccc(COc2ccccc2Br)o1	i	1.31
CC1=CCC2C(=O)N(c3ccccc3OC(=O)c3ccccc3F)C(=O)C2C1 (stereo not drawn)	i	0.59
Cc1c(N=C2SCC(=O)N2/N=C/c2ccccc2)c(=O)n(-c2ccccc2)n1C	i	·
COC(=O)C1CCN(C(=O)CC(NC(=O)C(F)(F)F)c2cccs2)CC1 (stereo not drawn)	i	·
CC(C)(C)OC(=O)N1CCC[C@H]1c1nnc(SCc2c(Cl)cccc2Cl)o1	i	·
Cc1cc(C)c(S(=O)(=O)N2CCC(C(=O)NCc3ccncc3)CC2)c(C)c1	i	0.36
COc1ccc(NC(=O)CSc2nnc(Cn3cnc4ccccc43)o2)cc1	i	0.69
CC(=O)N(CCC(c1ccco1)C(C)C)Cc1ccc(Cl)cc1 (stereo not drawn)	i	·
CCCCCOc1ccc(C(C)(O)C(CN2CCOCC2)c2ccccc2)cc1 (stereo not drawn)	i	·
